# Screens from PubChem BioAssay.
# Six1-Eya2 inh – qHTS Assay for Inhibitors of the Six1/Eya2 Interaction; Homeobox protein SIX1 (Homo sapiens) + Protein phosphatase EYA2 (Homo sapiens), …; AlphaScreen GST-Six1/His-Eya2 binding, biochemical; hits give low values; activity change, % (no concentration beside the values); 360,000 compounds, 0.56% hits; in the data active = activity change below about -65%; inconclusive = mostly about -30% to -63%; note: % is set by controls: 0 for no effect and ±100 for the full control effect
# Target sequence (O00167 whole entry, looked up): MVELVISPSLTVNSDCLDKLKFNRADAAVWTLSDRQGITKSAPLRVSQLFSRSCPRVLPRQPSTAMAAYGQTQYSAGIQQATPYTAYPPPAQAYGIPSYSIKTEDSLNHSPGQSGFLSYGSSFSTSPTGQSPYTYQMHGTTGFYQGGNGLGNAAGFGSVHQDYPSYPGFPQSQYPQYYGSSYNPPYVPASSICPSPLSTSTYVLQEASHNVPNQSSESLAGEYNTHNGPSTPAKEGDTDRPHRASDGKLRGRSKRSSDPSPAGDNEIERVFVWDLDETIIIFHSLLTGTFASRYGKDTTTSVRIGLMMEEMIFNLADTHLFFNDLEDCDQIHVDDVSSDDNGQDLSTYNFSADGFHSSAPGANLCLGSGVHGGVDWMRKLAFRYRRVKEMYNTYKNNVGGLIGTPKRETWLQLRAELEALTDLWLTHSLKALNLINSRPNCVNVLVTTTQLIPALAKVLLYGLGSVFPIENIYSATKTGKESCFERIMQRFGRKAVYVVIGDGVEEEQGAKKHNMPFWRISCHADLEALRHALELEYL
# Target sequence (Q15475 whole entry, looked up): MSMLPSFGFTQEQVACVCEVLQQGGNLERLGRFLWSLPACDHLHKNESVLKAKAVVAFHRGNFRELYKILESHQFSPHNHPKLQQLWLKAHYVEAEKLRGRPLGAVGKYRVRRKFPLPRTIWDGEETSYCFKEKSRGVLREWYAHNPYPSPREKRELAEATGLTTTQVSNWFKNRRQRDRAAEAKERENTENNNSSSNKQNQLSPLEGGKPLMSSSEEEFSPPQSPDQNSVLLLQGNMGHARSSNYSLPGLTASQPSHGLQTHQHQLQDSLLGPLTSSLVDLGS
#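 Six1/Eya2 binding was read as AlphaScreen signal after compounds were pinned into GST-Six1 plus His-tagged Eya2 (5X stock 250/500 nM) in pH 8.0 Tris/NaCl/TCEP buffer, beads added, then incubated 1 h, 37 C, dark.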
# S2 tox – Viability Counterscreen for Primary qHTS for Inhibitors of ATXN expression; S2 cells (HEK-293 line with an ATXN2-luciferase reporter) viability, CellTiter-Fluor protease fluorescence, 24 h; Potency, µM (highest dose often 56.7 µM), most hits filed as cytotoxic; 400,000 compounds, 0.49% hits; AID 651635, 2014; note: potency is the fitted concentration of half-maximal effect; nearly all actives have a fitted effect of over 40% in size
# HepG2 viability – qHTS for Inhibitors of TGF-b: Cytotox Counterscreen. Potency, µM (titrated, usually from 46.1 µM), for the others: at the top dose activity change, negative = cytotoxicity, usual class: cytotoxic. 410,000 compounds, 0.76% hits. HepG2 CAGA-GFP viability, ATP luminescence, 18 h. AID 588856, 2011; note: potency is the fitted concentration of half-maximal effect
#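 CellTiter-Glo luminescence gave cytotoxicity after 18 hours at 37 degrees C. The cells were HepG2 CAGA-GFP in 1% FBS DMEM, stimulated with 500 pg/mL TGF-beta after compound addition. %Activity was normalised to no-cell wells (complete cell-killing) and DMSO (no toxicity), and curves were fitted and classified.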
# TGFb inhibitor – qHTS for Inhibitors of TGF-b | HepG2 CAGA-GFP TGF-b/SMAD3 reporter, GFP fluorescence, 18 h; TGF-beta stimulated, 500 pg/mL final | AID 588855, 2011 | 410,000 compounds, 1.2% hits | Potency, µM (doses to about 46.1 µM), for the others: at the highest dose activity, negative = inhibition, usual class: inhibitors; note: potency is the fitted concentration of half-maximal effect; % is set by controls: 0 for no effect and ±100 for the full control effect; nearly all actives have a fitted effect of over 65% in size
#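 Cell-based qHTS in HEPG2 carrying a CAGA-GFP Smad reporter; compounds added before 500 pg/mL final TGF-beta, 18 h incubation at 37 degrees C, GFP fluorescence quantified per cell by imaging cytometry.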
# ATXN2 expr inh – Primary qHTS for Inhibitors of ATXN expression; HEK-293 ATXN2-luciferase reporter, luminescence, 24 h; Potency, µM (series often up to 57 µM), for the others: top-dose activity change, negative = inhibition, usual class: inhibitors; 360,000 compounds, 0.72% hits; AID 1745845, 2022; note: potency is the fitted concentration of half-maximal effect; % is set by controls: 0 for no effect and ±100 for the full control effect; nearly all actives have a fitted effect of over 55% in size
#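 qHTS (up to 57 uM final) was run with 24 h compound exposure of reporter cells at 37 °C. Each well was multiplexed: SteadyGlo luminescence measured ATXN2-luciferase expression after a fluorogenic Gly-Phe-AFC viability readout (25 uM final).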
# CtBP-E1A inh – qHTS Assay for Inhibitors of the CtBP/E1A Interaction; CtBP / adenovirus E1A interaction (AlphaScreen); 340,000 compounds, 0.49% hits; AID 651724, 2012; AlphaScreen GST-E1A/His-CtBP binding, 1536-well; hits give low values; activity change, % (no concentration beside the values); in the data active = activity change below about -65%; inconclusive = mostly about -30% to -63%; note: % is set by controls: 0 for no effect and ±100 for the full control effect
#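 GST-E1A and His-tagged CtBP (125 nM each as 5X stock) were preincubated with pin-transferred compound for 2 h at 37 °C in the dark, then glutathione donor and nickel acceptor beads were added for 1 h before AlphaScreen reading.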
# Active calls of the source: *; i = inactive; ? = inconclusive; . = no result given. Most compounds without a hit are left out; they make up all but 2.8% or so of the library. Unless noted, calls come from the whole dose curve; as a rule, active = well fitted curve in the direction sought with a large enough effect; inconclusive = small, poorly fitted or top-dose-only effect, or another doubt; inactive = no such curve, though single readings can be large; an effect the other way counts as inactive or inconclusive.
SMILES,Six1-Eya2 inh,S2 tox,HepG2 viability,TGFb inhibitor,ATXN2 expr inh,CtBP-E1A inh
COc1ccc(CNC(=O)c2cc3c(=O)[nH]c4ccccc4c3n2C)c(OC)c1,.,i,-10%,-2%,-9%,.
COc1ccc(CCNc2ncnc3c2oc2ccccc23)cc1OC,-15,.,-41%,?,28µM*,8
CC(C)NC(=O)CN1C(=O)c2ccccc2S1(=O)=O,-2,i,3%,-1%,-5%,4
CCOC(=O)c1c(SCCN2CCCC2)n(-c2ccccc2)c(=S)n(-c2ccccc2)c1=O,8,?,-47%,?,22µM*,-5
CN(C)c1ccc(C=c2c3cc([N+](=O)[O-])ccc3n3c2cc(-c2ccccc2)[n+]3C)cc1,-80*,.,-73%,?,28µM*,6
O=C(NNC(=O)c1c(O)c2ccccc2[nH]c1=O)c1ccccc1Br,-75*,i,-38%,-7%,-13%,?
Cc1ccc(C)c(N2CCN(c3nc4ccccc4c(=O)n3-c3ccc(Cl)cc3)CC2)c1,.,.,-13%,-26%,.,.
Cc1ccc(NC(=O)C2CCCN(c3nnc(-n4c(C)ccc4C)s3)C2)cc1Cl (stereo not drawn),.,.,-14%,.,.,.
CCOC(=O)C=C[C@H](C[C@@H]1CCNC1=O)NC(=O)[C@@H](CC(=O)[C@@H](NC(=O)c1cc(C)on1)C(C)C)Cc1ccc(F)cc1,.,.,.,.,13%,.
CC(=O)c1cc(C)c(OC(=O)c2ccccc2)c(C)c1,12,i,5%,0%,7%,-11
Cc1cc(C)n(-c2nc(Nc3ccccc3C(F)(F)F)nc(-n3nc(C)cc3C)n2)n1,-1,?,1%,?,22µM*,-7
COc1cc(C(=O)Oc2ccccc2/C=N/NC(=O)c2ccc(Cl)cc2)cc(OC)c1OC,-22,?,6%,7.1µM*,0%,?
COc1ccc(C2CC(c3ccccc3)=NN2c2ccc(C(N)=O)cc2)cc1 (stereo not drawn),48,.,-58%,16µM*,-23%,45
O=C(Nc1c(Cl)cc([N+](=O)[O-])cc1Cl)c1cc(Cl)ccc1O,.,.,-63%,1.3µM*,.,.
O=C(Nc1ccc(F)c(F)c1)c1cc(S(=O)(=O)NC2CCCCCC2)ccc1F,.,.,-97%,?,.,.
COc1cccc(/C=N/NC(=O)c2c(C)nc3ccc(Br)cn23)c1O,-92*,i,-19%,?,0.63µM*,-91*
O=C(N/N=C(\c1ccccc1)c1cccnc1)c1cccc(F)c1,-80*,?,-40%,?,?,-3
COc1ccc(NC(=O)C2c3ccccc3OCC(=O)N2CC(F)(F)F)cc1 (stereo not drawn),11,i,.,.,4%,-17
COc1ccc(-n2cc(C(=O)c3cc(Cl)ccc3O)cc(C#N)c2=O)cc1,-4,.,-10%,0%,-21%,-3
O=C(/C=C/c1ccc(F)cc1)NCC1Cc2cccc(-c3ncccn3)c2O1 (stereo not drawn),.,i,.,.,.,.
O=C(Nc1nc(-c2cccs2)cs1)C1CC(=O)N(c2ccc3c(c2)OCCO3)C1 (stereo not drawn),.,.,-35%,?,.,.
O=C(Nc1nc(-c2ccccn2)cs1)c1ccco1,-79*,i,-31%,-29%,?,-93*
Nc1nc(SCC(=O)Nc2ccc3c(c2)OCO3)n[nH]1,7,i,10µM*,-2%,8%,14
CCCN1CCN(C(=O)c2cnn(-c3ncc4c(n3)-c3ccccc3CCC4)c2COC)CC1,.,i,.,.,.,.
COc1cccc(/C=N/NC(=O)CSc2cccc3cccnc23)c1,-94*,?,-155%,?,?,-94*
SMILES,Six1-Eya2 inh,S2 tox,HepG2 viability,TGFb inhibitor,ATXN2 expr inh,CtBP-E1A inh
CC(C)CC1N=C2c3ccccc3N=C(SCC(=O)NCCc3ccc(Cl)cc3)N2C1=O (stereo not drawn),.,i,-13%,11%,-9%,.
CCCC12CN3CC(CCC)(CN(C1)C3c1c[nH]c3ccccc13)C2=O (stereo not drawn),.,i,-29%,?,1%,.
O=C(NCc1ccncc1)[C@@H]1CCCN1C(=O)[C@@H]1CCCN1C(=O)c1ccccc1,-4,i,.,.,-9%,1
CCc1ccc(C(=O)Cn2ncc(Cl)c(Cl)c2=O)cc1,-12,?,-97%,?,?,5
CCCOC(=O)c1ccc(Oc2c(-c3ccc(OCC)cc3O)n[nH]c2C)cc1,-9,.,11µM*,11µM*,?,7
CCN(CC)S(=O)(=O)c1ccc(N/N=C/c2cc(OC)ccc2O)nc1,?,i,-22%,-14%,3.2µM*,?
CC1CCCC(C)N1CCCNC(=O)c1ccc2c(c1)NC(=O)c1ccccc1S2 (stereo not drawn),-11,i,-20%,-12%,-13%,-18
COc1cc2ncnc(N3CCN(C(=O)Nc4ccc(Oc5ccccc5)cc4)CC3)c2cc1OC,.,.,1%,10µM*,.,.
C=C(C(=O)c1ccccc1)C(C)C(=C)C(=O)c1ccccc1,4,25µM*,7.9µM*,?,28µM*,6
Nc1c(Cl)ncnc1N/N=C/c1ccccn1,-87*,13µM*,-49%,4µM*,?,-86*
O=C(c1ccccc1)N1CCSc2sccc2C1=O,11,i,-8%,-9%,4.7µM*,-4
N#CC1=C(N)Oc2c(ccc3cccnc23)C1c1cccnc1 (stereo not drawn),-91*,i,-14%,-24%,-37%,-92*
Cc1cc(C)nc(SCc2ccc(C(=O)N/N=C/c3ccc(C(=O)O)cc3)cc2)n1,-18,i,-17%,13%,-17%,0
CC1(C)C(=O)Nc2ccccc2N1C(=O)Cn1ncc(Cl)c(Cl)c1=O,3,20µM*,-22%,-10%,.,.
COc1ccc(NC(=O)CSc2cccc3cccnc23)c(OC)c1,-21,i,4%,-17%,3%,-6
